HCV inhibitor – blocks hepatitis C virus. AID 651820. Potency, µM (doses to about 41.8 µM), without a hit: at the highest dose activity change, negative = inhibition, actives largely listed as inhibitors. hit rate 3.4% among 340,000. Huh7.5.1 HCVcc-Cre infection, luciferase reporter, 44 h; active = well fitted inhibition curve with a large enough effect; inconclusive = small, poorly fitted or top-dose-only effect, or another doubt; inactive = no such curve, though single readings can be large or run the other way; note: potency is the fitted concentration of half-maximal effect; % is set by controls: 0 for no effect and ±100 for the full control effect
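Reporter virus HCVcc-Cre (~0.5 moi) infects cells exposed to compound; seeding density 1,000 cells/well with 4 h settling beforehand. Luminescence, 15 sec read, taken 44 h post-infection following a 15 min RT substrate incubation.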
FMDV inh – antivirals against foot and mouth disease virus. hit rate 1.2% among 410,000. Potency, µM (series often up to 57.9 µM), for the others: at the highest dose activity change, negative = inhibition, most hits filed as inhibitors. FMDV antiviral cell-based qHTS; calls by dose curve; tested in HEK293T cells; note: read-out not given here; potency is the fitted concentration of half-maximal effect; % is set by controls: 0 for no effect and ±100 for the full control effect; nearly all actives have a fitted effect of over 45% in size
Marburg entry inh – inhibitors of Marburg virus binding or cell entry; Marburg virus pseudotyped entry inhibition, cell reporter; Potency, µM (highest dose often 37.8 µM), inactives show top-dose activity change, negative = inhibition, hits mostly inhibitors; hit rate 1.8% among 300,000; calls by dose curve; tested in HEK293 cells; note: potency is the fitted concentration of half-maximal effect; % is set by controls: 0 for no effect and ±100 for the full control effect
LASV entry inh – Lassa virus entry inhibition | Lassa virus pseudotype entry inhibition, cell reporter | Potency, µM (top dose mostly 37.9 µM), without a hit: top-dose activity change, negative = inhibition, actives largely listed as inhibitors | hit rate 1.2% among 300,000 | AID 540256; calls by dose curve; tested in HEK293 cells; note: potency is the fitted concentration of half-maximal effect; % is set by controls: 0 for no effect and ±100 for the full control effect; nearly all actives have a fitted effect of over 50% in size
SARS PLpro yeast – SARS-CoV PLP inhibition in yeast | S. cerevisiae expressing SARS-CoV PLpro, growth rescue | Potency, µM (top dose mostly 32.9 µM), for the others: at the highest dose activity, positive = growth rescue, actives largely listed as activators | hit rate 0.19% among 330,000 | AID 485353; calls by dose curve; note: potency is the fitted concentration of half-maximal effect; 0% is about no effect; nearly all actives have a fitted effect of over 55% in size
HCMV antiviral – human cytomegalovirus inhibition | AID 1259415 | activity change, negative = inhibition, % at 57.5 µM | HFF cells, HCMV-luciferase reporter, 72 h; hits give low values | hit rate 4.5% among 410,000; in the data active = activity change below about -60%; inconclusive = no clear call, values can overlap the other calls; inactive = above about -39%; note: % is set by controls: 0 for no effect and ±100 for the full control effect
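Compounds were evaluated in HFFs infected with an HCMV luciferase reporter virus (MOI 1 PFU/cell). Luciferase in lysates collected 72 h post infection served as the replication measure.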
* marks the source's active call; other numbers are inactive results; ? = inconclusive; nt = no result given; ! = repeats disagree; [ ] = another dose, or the depositor's remark. Most compounds without a hit are left out; they make up all but 8% or so of the library.

SMILES	HCV inhibitor	FMDV inh	Marburg entry inh	LASV entry inh	SARS PLpro yeast	HCMV antiviral
Cc1cccc(C(=O)Nc2sc3c(c2C(=O)O)CCCC3)c1	?	-10%	2µM*	?	-3%	-6
CC(Nc1ccc(-c2nc(-c3ccncc3)no2)cc1[N+](=O)[O-])c1ccccc1 (stereo not given)	nt	-4%	5%[46.1 µM]	8%[46.1 µM]	nt	22
CN(c1ccccc1)S(=O)(=O)c1cccc(NC(=O)c2cccc(C#N)c2)c1	10µM*	25µM*	nt	nt	-3%	0
CCOC(=O)c1c(NC(=O)CSc2nccn2C)sc(C(=O)NC)c1C	10µM*	-7%	13%[46.1 µM]	14%	-1%	22
Nc1ccc(Sc2cc(Cl)nc(N)n2)cc1	9%	nt	1%	nt	6%	nt
O=C(NCCN1C(=O)S/C(=C\c2ccc(Cl)cc2)C1=O)c1ccc(F)c(S(=O)(=O)N2CCOCC2)c1	?	8%	7%	4%	2%	14
O=C(Nc1ccc(Cl)cc1F)c1cc(S(=O)(=O)NC2CCCCCC2)ccc1F	nt	27%	nt	?	nt	0
CCOC(=O)N/N=C1\C[C@@H](O)[C@@H](O)[C@@H]2[C@@H]3C(=O)N(C[C@@H]4CCCO4)C(=O)[C@@H]3CC[C@@H]12	nt	nt	6%[14.2 µM]	nt	nt	nt
COc1ccc(NC(=O)c2cc(S(=O)(=O)N3CCCC3)oc2C)cc1	-14%	8%	nt	nt	-2%	-65*
CCCN(CCC)C(=O)Cn1c(=O)n(-c2cccc(OC)c2)c(=O)c2c3c(sc21)CCCC3	nt	-29%	?	29%[46.1 µM]	nt	-18
CCc1ccccc1Nc1nn2c(=O)c3ccc(C(=O)NCCCOC(C)C)cc3nc2s1	nt	-9%	nt	-1%[46.1 µM]	0%	-14
Cc1ccc(-n2nc(CC#N)c(C#N)c2N)cc1	-3%	-8%	?	13%	4%	-6
CCn1nc(C)c(Br)c1C(=O)Sc1ccccc1Cl	10%	22µM*	-10%[46.1 µM]	3%	0%	-5
c1csc(-c2csc3nc(CN4CCOCC4)nc(NCc4ccc5c(c4)OCO5)c23)c1	?	?	18µM*	-13%	-1%	-23
COc1ccc(N(C(=O)c2cccc(C)c2)S(=O)(=O)c2ccc(C)cc2)cc1	nt	-12%	nt	?	nt	-12
CO/N=C(\c1nonc1N)N1CCN(c2ccc([N+](=O)[O-])cc2Cl)CC1	-25%	?	?	-1%	1%	7
COc1ccc(/C=C2/Sc3ccc(C(=O)NCCN4CCCCCC4)cc3NC2=O)cc1	?	-6%	nt	nt	2%	-112*
CC(C1CC2CCC1C2)n1c(COc2ccccc2F)nnc1SCC(N)=O (stereo not given)	10%	-22%	?	0%	-5%	4
O=C(CCCCn1c(=O)c2ccccc2n(Cc2ccc(Cl)cc2)c1=O)NCc1ccco1	13µM*!	?	?	?	7%	42
CCOc1cc2c(cc1OCC)C(c1c(F)cccc1Cl)CC(=O)N2 (stereo not given)	nt	-21%	9%[46.1 µM]	1%[46.1 µM]	nt	-14
O=C(c1ccccc1)c1cccc2ccccc12	-9%	-12%	3%[46.1 µM]	-15%[46.1 µM]	nt	-6
COc1cc(=O)n2c(c1C(=O)NCc1ccco1)CCN(Cc1c(F)cccc1F)CC2	nt	-17%	nt	nt	nt	nt
O=C(Nc1ccc(-c2nc3cc(NC(=O)c4cccs4)ccc3o2)cc1)c1cccs1	11µM*	4%	8.2µM*	15µM*	4%	-70*
CC(=O)Oc1ccccc1[C@@H]1OCCN1C(C)=O	nt	nt	2%	nt	nt	nt
CC(NC(=O)c1ccco1)C(=O)N1CCN(c2cccc(Cl)c2)CC1 (stereo not given)	-4%	-13%	nt	nt	1%	-27
SMILES	HCV inhibitor	FMDV inh	Marburg entry inh	LASV entry inh	SARS PLpro yeast	HCMV antiviral
Cc1nnc(SCC(=O)Nc2sc3c(c2C(=O)c2ccccc2)CCCC3)s1	?	-9%	18%	-11%	-35%	-62*
CCOc1ccc(N(CC(=O)Nc2cccc(F)c2)S(=O)(=O)c2c(C)noc2C)cc1	-17%	-11%	nt	nt	-5%	-15
CC1(C)Cc2c(sc3nc(N/N=C/c4ccccc4)[nH]c(=O)c23)CO1	0%	?	?	-1%	-3%	?
CC(C)(CCO)Nc1ncnc2onc(-c3ccc(F)cc3)c12	2%	-23%	-3%[46.1 µM]	10%[46.1 µM]	0%	-64*
Cc1ccc(NC(=O)c2c(NC(=O)C(F)(F)F)sc3c2CCCCC3)cc1	nt	?	nt	?	nt	-100*
CCc1c(C)sc2c1CCN(C(=O)Nc1cc(C)ccc1OC)C2c1ccc(F)cc1 (stereo not given)	nt	?	nt	1%[46.1 µM]	nt	-10
CN1C(=O)c2ccccc2Sc2ccc(NC(=O)N3CCN(c4ccc(F)cc4)CC3)cc21	nt	-7%	?	-19%[46.1 µM]	nt	-97*
Cc1ccc(-c2csc(C3=C(O)CN(NC(=O)c4ccc([N+](=O)[O-])cc4)C3=N)n2)cc1	2%	-5%	-14%[46.1 µM]	?	1%	-28
O=C(NCc1ccccc1)C(=O)NCC1OCCN1S(=O)(=O)c1ccc([N+](=O)[O-])cc1 (stereo not given)	-3%	-8%	nt	nt	1%	-78*
CC1CCN(C(=O)c2cccc(NC(=O)c3nsc4ccccc34)c2)CC1	nt	29%	nt	?	nt	61
Cc1ccc(-n2nc(C(=O)Nc3cccc(C#N)c3)c3c4ccccc4n(C)c3c2=O)cc1	nt	-16%	26%[46.1 µM]	4%[46.1 µM]	nt	-6
CC(C)Cn1cc(NC(=O)NCc2ccc(Cl)cc2)c2ccccc2c1=O	nt	-18%	nt	-4%[46.1 µM]	nt	-105*
Cc1ccc(-c2noc(CN(C(=O)c3ccc(C(C)(C)C)cc3)C(C)C)n2)cc1	nt	24%	9%[46.1 µM]	-11%[46.1 µM]	nt	-11
Cn1cc([N+](=O)[O-])c(C(=O)Nc2ccn(Cc3c(F)c(F)cc(F)c3F)n2)n1	?	-19%	4%	-20%	4%	-92*
Cc1ccc2cc3c(nc2c1)N(c1ccccc1)CC3	?	8%	-1%	11%	0%	?
COc1ccc(NC(=O)CSc2ccccc2)cn1	-6%	33%	?	?	0%	-103*
CCOC(=O)c1cc(-c2ccc(OC)cc2)n(CCC(=O)NC2CCCCC2)c1C	nt	3%	nt	-16%[46.1 µM]	nt	38
CN1CCC(NC(=O)c2cc(-c3cccc(Br)c3)nc3ccccc23)CC1	11µM*	-5%	10µM*	?	3%	-30
CCOc1cccc2sc(N(CCN(C)C)C(=O)c3cc4ccccc4cc3OC)nc12	14µM*	-13%	nt	nt	-4%	-39
